Wnt act: Wnt/beta-catenin pathway activators, primary screen, cell-based, plate reader, single point | hit rate 1.2% among 300,000 | Wnt/beta-catenin reporter cell assay, activator | activation, % at 9.35 µM; in the data active means activation above about 30%, passing the limit was not always enough; inconclusive means no clear call, values can overlap the other calls
GAA850 FXN act: FXN promoter activators, primary screen, cell-based, luciferase luminescence, HEK293 lucGAA850 | hit rate 0.56% among 360,000 | HEK293 lucGAA850 FXN promoter luciferase reporter, 24 h; percent of 10 µM SAHA response | activation, % at 6 µM;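 active means activation above the average of all compounds screened plus 3 SD, cutoff fixed separately per campaign, cut at about 7.5% in these data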
MITF act: activators of MITF-driven TRPM1 promoter reporter, primary screen, cell-based, SK-MEL-5, luciferase, single point. SK-MEL-5 TRPM1-promoter luciferase, 24 h; % of positive control, neutral wells = 0. activation, % at 12.5 µM. hit rate 0.75% among 300,000. AID 588334, 2011;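 active means mean activation of at least 80% with every replicate also reaching 80%; inconclusive means mean reaches 80% but some replicate falls short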
esBAF inh: Bmi1 luciferase reporter increase in mESCs, primary screen, esBAF inhibitor project, mouse ES cells, Bmi1 luciferase knock-in, single point | 24 h; 100% = twice the neutral-well signal | reporter increase, % at 12.5 µM | hit rate 2% among 350,000; in the data active means activation above about 40%; inconclusive means no clear call, values can overlap the other calls;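 further: a rise in the Bmi1 reporter signal indicates esBAF inhibition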
C2C12 statin: suppressors of statin myotoxicity in C2C12 myotubes, primary screen, cell-based, single point, plate reader | rescue of ATP level, % at 7.49 µM | C2C12 myotubes + simvastatin, ATP luminescence, 48 h; scaled: DMSO 0, geranylgeraniol control 100 | hit rate 0.78% among 330,000;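 active means mean ATP rescue above about 67%, or every replicate alone reaching that limit, limit read from the data, passing the limit was not always enough; inconclusive means no clear call, values can overlap the other calls; inactive means mean under the limit and some replicate under it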;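 further: myotubes were challenged with 10 µM simvastatin during compound exposure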
Each line names hits and unclear results; the compound was inactive in the other large screens. Sampled rows, rich in hits. Any-hit rate of the full collection: about 3.3%.

CN(C)S(=O)(=O)c1cccc(-c2cn3cccnc3n2)c1	none (no result: esBAF inh, C2C12 statin)
CC(C)CC#Cc1ccc2c(c1)O[C@@H](CN(C)C(=O)Nc1ccccc1)[C@H](C)CN([C@@H](C)CO)S2(=O)=O	none (no result: Wnt act, GAA850 FXN act, MITF act)
Cc1ccn(CC(=O)NC2CC(C)(C)Cc3c2cnn3-c2ccc(F)cc2)n1 (stereo not given)	esBAF inh 42
O=C(OCc1nc2ccccc2s1)c1ccc(Br)o1	none (no result: esBAF inh, C2C12 statin)
O=C(Nc1ccc(N2CCCC2)c(Cl)c1)c1ccccc1F	esBAF inh inconclusive (no result: MITF act)
C[C@@H]1CN([C@@H](C)CO)C(=O)c2cccc(NC(=O)Nc3ccccc3)c2O[C@@H]1CN(C)C(=O)Nc1ccc(C(F)(F)F)cc1	none (no result: Wnt act, GAA850 FXN act, MITF act)
C/C(=C\C(=O)C(F)(F)F)Nc1ccc(C)cc1	none (no result: esBAF inh, C2C12 statin)
CN1CCN(C(=O)C[C@H]2C[C@@H]3c4cc(NC(=O)C5CCOCC5)ccc4O[C@@H]3[C@H](CO)O2)CC1	none (no result: Wnt act, GAA850 FXN act, MITF act)
Nc1ccc(-c2nc3ccccc3s2)cn1	Wnt act 38.3
O=C(C[C@@H]1CC[C@@H]2[C@H](COC[C@@H](O)CN2C(=O)c2cccnc2)O1)Nc1ccc(-c2ccccc2)cc1	none (no result: Wnt act, GAA850 FXN act, MITF act)
CCCCn1c(N)c(N(Cc2ccccc2OC)C(=O)CC2OC(=O)c3ccccc32)c(=O)[nH]c1=O (stereo not given)	Wnt act 32
COc1ccc2cc(C[C@@H]3CC[C@@H](CO)O3)ccc2c1	MITF act 118, esBAF inh 67
Cc1noc(C)c1NC(=O)Nc1ccc2c(c1)C(=O)N([C@H](C)CO)C[C@@H](C)[C@@H](CN(C)C(=O)Nc1ccc(C(F)(F)F)cc1)O2	none (no result: Wnt act, GAA850 FXN act, MITF act)
Cc1cccc(Nc2nc(N)nc(CN3CCN(c4ccccc4F)CC3)n2)c1	C2C12 statin 81
CCCc1cn(CC[C@H]2CC[C@H](NC(=O)C3CCC3)[C@@H](CO)O2)nn1	none (no result: Wnt act, GAA850 FXN act, MITF act)
CCCSc1nc2c(cnn2-c2ccccc2)c(=O)n1N	Wnt act 41.1 (no result: MITF act)
O=C(C[C@H]1C=C[C@@H](NS(=O)(=O)c2ccc(F)cc2)[C@@H](CO)O1)NCc1ccc(Cl)c(Cl)c1	none (no result: Wnt act, GAA850 FXN act, MITF act)
CC1(C)CC(=O)C(C=Nc2ccc(O)cc2)=C(O)C1	none
C[C@H](CO)N1C[C@H](C)[C@@H](CN(C)Cc2ccc(Cl)c(Cl)c2)Oc2ccc(NS(C)(=O)=O)cc2CC1=O	C2C12 statin 92.1 (no result: Wnt act, GAA850 FXN act, MITF act)
ClCCn1cnc2c(SCc3ccccc3Cl)ncnc21	none
COc1ccccc1CNC(=O)C[C@@H]1C[C@@H]2c3cc(NC(=O)NC4CCCC4)ccc3O[C@@H]2[C@@H](CO)O1	none (no result: Wnt act, GAA850 FXN act, MITF act)
O=C(NCC(=O)N1CCCCC1)c1sc2ccccc2c1Cl	Wnt act 44.9, MITF act 113.5
c1ccc(-c2csc(N3CCCCCC3)n2)cc1	esBAF inh 42.8 (no result: Wnt act)
O=C(CCc1nnc(Cc2ccc(-c3ccccc3)cc2)o1)N1CCCC1	none (no result: esBAF inh, C2C12 statin)
O=C(N[C@@H]1CC[C@H](CCNC(=O)C2CCCCC2)O[C@H]1CO)c1ccncc1	none (no result: Wnt act, GAA850 FXN act, MITF act)
C[C@@H]1CN([C@H](C)CO)C(=O)c2c(c3ccccc3n2C)-c2ccccc2CO[C@@H]1CN(C)C(=O)Nc1ccc2c(c1)OCO2	none (no result: MITF act)
O=C(C[C@H]1CC[C@@H](NC(=O)Nc2ccc(F)cc2)[C@@H](CO)O1)NCc1ccccn1	none (no result: Wnt act, GAA850 FXN act, MITF act)
O=c1oc(-c2ccc(Br)cc2)nc2ccccc12	esBAF inh 46
Cc1cc(C)cc(NC(=O)N2CCc3ccccc3C2)c1	esBAF inh 45
C/C=C/c1ccc2c(c1)O[C@H](CN(C)C(=O)NCCC)[C@H](C)CN([C@@H](C)CO)S2(=O)=O	none (no result: Wnt act, GAA850 FXN act, MITF act)
Cc1ccccc1/C=N/NC(=O)c1sccc1C	Wnt act 80.2 (no result: esBAF inh, C2C12 statin)
Cc1ccc(Nc2nc3ccccc3o2)cc1F	Wnt act 31 (no result: C2C12 statin)
CC(C)(C)C1CCC(=O)N(CCSc2ccccc2)CC1 (stereo not given)	Wnt act 47, MITF act 96, esBAF inh 62
O=C(NCC1CC1)[C@@H]1[C@@H](CO)[C@@H]2Cn3c(ccc(/C=C/c4ccccc4)c3=O)[C@H]1N2C(=O)C1CCC1	none (no result: Wnt act, GAA850 FXN act, MITF act)
COC1=C/C(=C/c2c(O)c(C#N)c3ccccn23)C=CC1=O	Wnt act 34, esBAF inh 55
CN(CC(=O)Nc1cccc(F)c1)C(=O)c1cccc2ccccc12	none
COCC(=O)Nc1ccc2c(c1)C(=O)N(C)C[C@@H](OC)[C@H](C)CN(Cc1ccncc1)[C@@H](C)CO2	none (no result: Wnt act, GAA850 FXN act, MITF act)
CCOc1ccccc1NC1=NCC(=O)N1Cc1ccc(F)cc1	none
C[C@@H]1CN([C@@H](C)CO)S(=O)(=O)c2ccc(-c3cccc(C(=O)N(C)C)c3)cc2O[C@@H]1CN(C)C(=O)Cc1ccccn1	none (no result: Wnt act, GAA850 FXN act, MITF act)
C[C@@H]1CN([C@H](C)CO)C(=O)c2cc(C3=CCCC3)cnc2O[C@@H]1CN(C)Cc1ccccc1F	none (no result: Wnt act, GAA850 FXN act, MITF act)
COc1cccc(OCc2cc(C(=O)NC(C)c3cnn(C)c3C)no2)c1 (stereo not given)	esBAF inh 44
O=C(COC(=O)c1ccc(F)c(S(=O)(=O)N2CCCCC2)c1)NCc1ccc(F)cc1	Wnt act 40
CO[C@@H]1CN(C)C(=O)c2cc(NS(=O)(=O)c3cccc(F)c3)ccc2OC[C@@H](C)N(Cc2cc(F)ccc2F)C[C@H]1C	none (no result: Wnt act, GAA850 FXN act, MITF act)
CCOC(=O)N1CCN(c2ccccc2OC)CC1	none (no result: esBAF inh, C2C12 statin)
CCN(CC)S(=O)(=O)c1cccc(NC(=O)c2cc3ccccc3o2)c1	esBAF inh inconclusive
O=C(c1ccccc1-c1nc(-c2ccc(Cl)cc2)no1)N1CCCC1	none
COc1ccccc1S(=O)(=O)N1CC[C@@H]2[C@@H](CO)Nc3ccc(-c4cccc(C#N)c4)cc3[C@@H]21	none (no result: Wnt act, GAA850 FXN act, MITF act)
C[C@H](CO)N1C[C@H](C)[C@H](CN(C)Cc2ccccn2)Oc2ncc(C3=CCCCC3)cc2C1=O	none (no result: Wnt act, GAA850 FXN act, MITF act)
CC(C)(C)C1CCc2c(sc(NC(=O)C3CCCO3)c2C(N)=O)C1 (stereo not given)	C2C12 statin 96 (no result: Wnt act)
Cn1c(-c2ccncc2)nc2ccccc21	none
CCNC(=O)Nc1ccc2c(c1)C(=O)N(C)[C@@H]1CC[C@@H](CC(=O)NCc3cccc(F)c3)O[C@@H]1CO2	none (no result: Wnt act, GAA850 FXN act, MITF act)
C[C@H](CO)N1C[C@H](C)[C@H](CN(C)Cc2ccc(Cl)c(Cl)c2)Oc2ccc(NC(=O)CCCCCC(=O)Nc3ccccc3N)cc2CC1=O	C2C12 statin 139.0 (no result: Wnt act, GAA850 FXN act, MITF act)
CCCC#Cc1cnc2c(c1)C(=O)N([C@@H](C)CO)C[C@H](C)[C@@H](CN(C)Cc1ccncc1)O2	none (no result: Wnt act, GAA850 FXN act, MITF act)
COc1ccc(-c2csc(N3CCOCC3)n2)cc1OC	esBAF inh 58.4
CO[C@@H]1CN(C)C(=O)c2ccc(NC(=O)C3CCOCC3)cc2OC[C@H](C)NC[C@@H]1C	none (no result: Wnt act, GAA850 FXN act, MITF act)
COc1ccc(C)cc1NC(=O)C1CCCN1S(=O)(=O)c1ccccc1F (stereo not given)	Wnt act 62.3
C[C@@H]1CN([C@H](C)CO)C(=O)c2c(c3ccccc3n2C)-c2ccccc2CO[C@H]1CN(C)C(=O)[C@@H]1CCCN1C	none (no result: Wnt act, GAA850 FXN act, MITF act)
Cc1ccc(C2=NN3C(C2)c2ccccc2OC32C(=O)Nc3ccccc32)cc1 (stereo not given)	none (no result: Wnt act, esBAF inh, C2C12 statin)
CO[C@@H]1CN(C)C(=O)c2cc(NC(=O)C3CCC3)ccc2OC[C@H](C)N(Cc2cccnc2)C[C@@H]1C	none (no result: Wnt act, GAA850 FXN act, MITF act)
Cc1nc(C)c(-c2ccc(SCc3ccccc3C)nn2)s1	esBAF inh 52
